Reference: PubChem BioAssay AID1851 (National Center for Advancing Translational Sciences (NCATS), 2009)
Where “and” joins values, the source holds several entries; their conditions need not be identical. Identical values can stand only once. In all, about 16,000 compounds went through this assay and about 4,000 (25%) were called active. Another 26% or so got no clear call; they are omitted. The call rests on the fitted dose curve; in most records, active means well fitted curve in the direction sought with a large enough effect; inconclusive means small, poorly fitted or top-dose-only effect, or effect the other way; inactive means no such curve, though single readings can be large or run the other way. A selection follows. Some structures have more than one record in an assay (separate samples or runs), and their calls can disagree.

What follows are molecules tested against Cytochrome P450 2C9 (Homo sapiens) (UniProt P11712) (assay: Cytochrome panel assay with activity outcomes). Settings: recombinant CYP, pro-luciferin dealkylation, luminescence, p450-cyp2c9; series mostly up to 57.1 µM; activity, negative = inhibition: at the top concentration.
Cytochrome P450 2C9 (Homo sapiens), sequence (P11712 whole entry, looked up): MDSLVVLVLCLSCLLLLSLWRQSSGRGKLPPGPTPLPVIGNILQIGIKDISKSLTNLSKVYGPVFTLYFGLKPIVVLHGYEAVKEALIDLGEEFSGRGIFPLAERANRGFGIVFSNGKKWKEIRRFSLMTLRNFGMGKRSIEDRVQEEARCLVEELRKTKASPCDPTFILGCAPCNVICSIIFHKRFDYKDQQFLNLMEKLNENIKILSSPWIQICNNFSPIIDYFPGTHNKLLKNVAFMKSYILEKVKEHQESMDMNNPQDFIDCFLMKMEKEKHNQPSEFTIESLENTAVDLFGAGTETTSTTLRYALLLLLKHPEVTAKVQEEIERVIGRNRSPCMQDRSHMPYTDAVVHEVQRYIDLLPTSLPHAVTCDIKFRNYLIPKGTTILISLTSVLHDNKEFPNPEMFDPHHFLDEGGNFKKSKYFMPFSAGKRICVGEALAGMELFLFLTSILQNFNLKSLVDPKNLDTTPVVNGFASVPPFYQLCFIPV
On the % scale 0 is the no-effect control and ±100 the full control effect.

Structure (SMILES)	activity, negative = inhibition	AC50
CO[C@@H]1COC(=O)[C@H](CCSC)NC(=O)C/C=C\[C@@H](C)COC(=O)[C@@H]2CCCN2C(=O)C/C=C\[C@H]1C	13.2% [at 11.4 µM] (inactive)	–
O=P(O)(CCP(=O)(O)c1ccccc1)c1ccccc1	2.87% [at 11.4 µM] (inactive)	–
Cc1ccccc1C(=O)N1CCN(c2ccc([N+](=O)[O-])c(N3CCOCC3)c2)CC1	–	5.01 µM (active)
C/C(=N\N1CCN(C2c3ccccc3-c3ccccc32)CC1)c1ccncc1	–	2.24 µM (active)
CCN(CC)S(=O)(=O)c1ccc(NC(=O)COC(=O)c2ccc(Br)o2)cc1	–	8.91 µM (active)
CCOc1ccc2nc(C)cc(Nc3ccc4c(c3)OCCO4)c2c1	13.7% (inactive)	–
[N-]=[N+]=Nc1ccc(C(=O)CSC[C@@H](NC(=O)CC[C@@H](N)C(=O)O)C(=O)NCC(=O)O)cc1	15.4% (inactive)	–
CCCc1ccc(Oc2cc(C)nc(N3CCOCC3)n2)cc1	–	25.1 µM (active)
COc1ccc(CC(=O)Nc2ccc(-c3noc(-c4cccc(OC)c4)n3)cc2)cc1	-12.6% (inactive)	–
Cc1ccccc1-c1cc(N(C)Cc2ccco2)ncn1	-5.66% [at 2.29 µM] (inactive)	–
CCOC(=O)n1ccn(C)c1=S	11.1% [at 25.6 µM] (inactive)	–
CN(C)S(=O)(=O)Nc1ccccn1	0.0893% [at 11.4 µM] (inactive)	–
COC(=O)C/C=C\[C@@H](C)[C@@H](CO)NS(=O)(=O)c1ccc(C)cc1	-7.12% [at 11.4 µM] (inactive)	–
OCCCCNCc1ccc(OCc2ccccc2Cl)cc1	15.7% (inactive)	–
CCC(Sc1ncccc1C(=O)O)C(=O)N1CCOCC1 (centres undefined)	-12% (inactive)	–
CC(CC(=O)O)(CC(=O)O)c1ccccc1	13.9% [at 11.4 µM] (inactive)	–
O=C(c1csnn1)N1CCC2(CC1)CCN(c1ccccc1)CC2	–	inactive
COc1ccc(/C=C2\CCCC3C2=NN(C(=O)c2ccco2)C3c2ccc(OC)c(OC)c2)cc1OC (centres undefined)	–	11.2 µM (active)
O=c1cc(CSc2ccccc2)[nH]c(=S)[nH]1	-6.77% (inactive)	–
N.N.O=C(O)C1(C(=O)O)CCC1.[Pt]	–	3.98 µM (active)
COc1ccc(NC(=O)N2CCC3(CC2)CCN(C(=O)c2cccc(F)c2)CC3)cc1	-15.4% (inactive)	–
Nc1nc(Cl)cc(NCCO)n1	2.74% [at 11.4 µM] (inactive)	–
CCS(=O)(=O)Nc1ccc(C2=NN(C(=O)c3ccco3)C(c3ccc(C)cc3)C2)cc1 (centres undefined)	–	2.24 µM (active)
Cc1c(NC(=O)Nc2c(Cl)cccc2Cl)c(=O)n(-c2ccccc2)n1C	-2.44% [at 11.4 µM] (inactive)	–

Structure (SMILES)	activity, negative = inhibition	AC50
O=C(CN1CCN(Cc2ccccc2)CC1)N1CCCc2c1c(=O)oc1ccc(O)cc21	–	20 µM (active)
COc1ccc2[nH]cc(CCNc3nc(-c4ccccc4OC)nc4ccccc34)c2c1	-1.54% [at 2.29 µM] (inactive)	–
CS(=O)(=O)N1CCC2(CC1)CN(C(=O)Nc1ccccc1)C2	8.74% (inactive)	–
C[n+]1cn(CC(O)COCc2ccccc2)c2ccccc21 (centres undefined)	-6.25% (inactive)	–
O=C(Nn1cc(C(=O)N2CCN(c3ccccc3F)CC2)c2ccccc2c1=O)c1cnccn1	–	4.47 µM (active)
NC(=Nc1ccccc1)NC(=O)c1nc(Cl)c(N)nc1N	-6.89% (inactive)	–
CCC(CC)C(=O)Nc1c2c(nn1-c1ccc(OC)cc1)CS(=O)(=O)C2	–	7.94 µM (active)
COc1cccc(Cn2c(=O)cnc3cncnc32)c1	–	31.6 µM (active)
COc1cc2cc3c4cc(OC)c(OC)cc4cc[n+]3c(C)c2cc1OC	13.1% [at 25.6 µM] (inactive)	–
S=C1NC2=C(C(c3ccc(Br)cc3)N1)N1CCC2CC1 (centres undefined)	–	22.4 µM (active)
CC(C)(Oc1ccc(CCNC(=O)c2ccc(Cl)cc2)cc1)C(=O)O	-6.71% [at 25.6 µM] (inactive)	–
C[C@](N)(Cc1ccc(O)c(O)c1)C(=O)O	15.5% (inactive)	–
Cc1nn(CCc2n[nH]c(=S)n2-c2ccc(F)c(Cl)c2)c(C)c1[N+](=O)[O-]	-22% (inactive)	–
O=C1C(SCCO)=C(SCCO)C(=O)c2ccccc21	–	5.01 µM (active)
COc1cnc(SCc2ccc(Cl)cc2)nc1Cl	–	22.4 µM (active)
Cc1cc(C)n(CCCNCC(O)c2ccccc2)n1 (centres undefined)	-11.4% (inactive)	–
Nc1ccc(S(=O)(=O)NCCS(=O)(=O)O)cc1	9.74% [at 11.4 µM] (inactive)	–
O=c1[nH]ncn2cccc12	-3.24% (inactive)	–
O=S(=O)(Cc1cc(Oc2ccccc2)nc(-c2ccccc2)n1)c1ccccc1	–	0.891 µM (active)
COCCn1c(=O)c(CCc2ccccc2)nc2cnc(Oc3ccc(OC)cc3)nc21	–	10 µM (active)
COc1ccc(NC(=O)c2ccc(COc3ccccc3)o2)cc1	–	0.251 µM (active)
CCC(C)NC(=O)C1CCN(C(=O)c2ccccc2)CC1 (centres undefined)	-9.04% (inactive)	–
Cc1nc(N/N=C/c2ccccc2)nc(N(C)c2ccccc2)c1[N+](=O)[O-]	-27.2% (inactive)	–
Cc1nn(Cc2ccccc2Cl)c(C)c1NC(=O)CCCn1nc(C)c([N+](=O)[O-])c1C	-26.2% (inactive)	–

Structure (SMILES)	activity, negative = inhibition	AC50
Nc1nc2c(c(=O)[nH]1)CN(CCCN1CCOCC1)CN2	11% [at 11.4 µM] (inactive)	–
O=C1CCCN1c1ccc(S(=O)(=O)Oc2cccc(Cl)c2)cc1[N+](=O)[O-]	–	11.2 µM (active)
COc1ccccc1NC(=S)NCCc1ccccc1	-25% (inactive)	–
O=S(=O)(O)[C@@H](c1ccccc1)[C@@H](O)c1ccccc1	3.25% [at 11.4 µM] (inactive)	–
COc1cc(-c2nnc(COC(=O)c3c4c(nc5ccccc35)CCCC4)o2)cc(OC)c1OC	–	2 µM (active)
O=C(/C=C/c1ccc2c(c1)OCO2)NCCSCc1cccc(Cl)c1	–	5.01 µM (active)
COc1ccccc1C(c1nnnn1C(C)(C)C)N1CCN(Cc2ccncc2)CC1 (centres undefined)	–	0.631 µM (active)
O=C(c1cccc(F)c1)N1CCC2(CCCN(Cc3nccs3)C2)CC1	-3.9% (inactive)	–
Cc1nc2c([nH]1)c(=O)n(C)c(=O)n2Cc1ccco1	13.3% (inactive)	–
O=c1c(-c2ccccc2)nc2cnc(N3CCNCC3)nc2n1C1CC1	–	0.158 µM (active)
CC1(C)O[C@H]2C[C@@H]3[C@H]4CCC5=CC(=O)CC[C@@]5(C)[C@]4(F)[C@@H](O)C[C@@]3(C)[C@@]2(C(=O)CCl)O1	–	inactive
CS(=O)(=O)c1ccc(/C=N\NC(N)=S)cc1	-1.25% [at 11.4 µM] (inactive)	–
CC(=O)[C@@H](C)CCO[C@@]1(C)OCC[C@@H]1C	-15.7% [at 11.4 µM] (inactive)	–
O=C(Nc1ccc([N+](=O)[O-])cc1Cl)c1cc(Cl)ccc1O	–	0.631 µM (active)
CS(=O)(=O)c1cnc2c(-c3ccc(F)cc3)cnn2c1N	-18.8% (inactive)	–
COc1ccc2[nH]cc(CCNc3ncncc3-c3ccccc3C(F)(F)F)c2c1	–	0.1 µM (active)
CC1Cc2ccccc2N1C(=O)Cn1c(=O)cc(O)c2ccccc21 (centres undefined)	–	14.1 µM (active)
Cc1ccc2nc(NC(=O)CSc3nc4c(c(=O)n3C)SC(C)C4)sc2c1 (centres undefined)	–	1.78 µM (active)
Nc1ncnc2c1ncn2[C@@H]1O[C@@H](C(=O)NC2CC2)[C@H](O)[C@@H]1O	26.2% (inactive)	–
Clc1cccc(C=NC=Nc2cccc(Cl)c2)c1	-9.46% (inactive)	–
O=C(O)C1CC2(C1)CC(C(=O)O)C2 (centres undefined)	-3% [at 11.4 µM] (inactive)	–
CCN(CC)CCOC(=O)c1ccc(N)cc1	–	inactive
CCCCCCC(C)n1cc(C(C)=O)c(=O)[nH]c1=O (centres undefined)	-56.9% (inactive)	–
Cc1ccccc1-c1nc(Nc2ccncc2)c2ccccc2n1	-3.63% [at 2.29 µM] (inactive)	–

Structure (SMILES)	activity, negative = inhibition	AC50
COc1ccccc1CNc1ncncc1-c1ccccc1C(F)(F)F	-18.6% [at 2.29 µM] (inactive)	–
O=C(OCCN1CCCCC1)c1c[nH]c2ccccc12	–	inactive and 2 µM (active)
COCCNC(=O)COc1ccc(OCCNC[C@@H](O)COc2ccccc2)cc1	18.8% (inactive)	–
CC(C)CCNC(=O)C12CN(Cc3ccccc3)CC1C(c1cccc([N+](=O)[O-])c1)=NO2 (centres undefined)	–	5.62 µM (active)
COC(=O)[C@@H]1C[C@H]1[C@@H](NC(=O)c1cccnc1)c1ccccc1	-17.5% (inactive)	–
CCCNC(=O)OC[C@H]1O[C@@H](CCO/N=C2/[C@H]3O[C@@H]3[C@@H](O)[C@H]3[C@H]2CCn2c(=O)n(-c4ccccc4)c(=O)n23)C=C[C@@H]1Oc1ccc(OC)cc1	-24.3% [at 11.4 µM] (inactive)	–
O=S(=O)(c1cnccc1N1CCN(/N=C/c2ccccc2)CC1)N1CCCCC1	–	17.8 µM (active)
CC(=O)N1CCC2(CC1)CCN(c1cccc(-c3ccccc3)c1)CC2	-15% (inactive)	–
O=C(/C=C/c1ccc(Cl)cc1)NCCN1CCOCC1	-18.9% (inactive)	–
N#Cc1cccc(-c2nc3cnc(Oc4cccc(Cl)c4)nc3n(C3CC3)c2=O)c1	–	3.16 µM (active)
O=CN[C@@H](Cc1cnc[nH]1)C(=O)O	-3.85% [at 11.4 µM] (inactive)	–
CCOc1cc(CN2CCN(c3ccc(C(C)=O)cc3)CC2)ccc1OC	-29% (inactive)	–
CC(=O)N[C@@H](c1ccccc1)[C@]1(C)C[C@H]1[C@@H](C)C(=O)Nc1ccc2ccccc2c1	–	6.31 µM (active)
CC(C)NC(=O)N1CC2(CCN(S(=O)(=O)c3ccccc3)CC2)C1	-13.9% (inactive)	–
COC(=O)CSc1nnc(C)n1-c1cccc(OC)c1	-19.6% (inactive)	–
O=C(O)CSCCc1ccccc1	29.1% [at 11.4 µM] (inactive)	–
CCCCCCCCOC1OC(CO)C(O)C(O)C1NC(C)=O (centres undefined)	11.5% (inactive)	–
O=C(/C=C/c1cccnc1)c1ccc(NC(=O)c2cccc(Br)c2)cc1	–	4.47 µM (active)
O=C(O)C1=C/C(=C(/c2ccccc2)c2cc(C(=O)O)c(O)c3ccccc23)c2ccccc2C1=O	1.25% [at 11.4 µM] (inactive) and -1.88% [at 11.4 µM] (inactive)	–
COc1ccc2oc(=O)c(NC(=O)C3CCCCC3)cc2c1	-3.66% (inactive)	–
O=C(c1ccccc1)N1CCSC1=S	-13.1% (inactive)	–
CC[C@]1(O)C[C@@H]2CN(CCc3c([nH]c4ccccc34)[C@](C(=O)OC)(c3cc4c(cc3OC)N(C=O)[C@H]3[C@@](O)(C(=O)OC)[C@H](C(=O)OC)[C@@]5(CC)C=CCN6CC[C@]43[C@H]65)C2)C1	-28.6% (inactive)	–
